# According to the supplement of paper PMC4466140:
# Key:
# Experiment in all cases: SPOT peptide array binding signal intensity (averaged, normalized) (arbitrary units (background-subtracted, floor 0; scale differs between SH3 domains)); higher = stronger binding of the SH3 domain to the peptide
# [1] = molecular target: AgAbp1
# Outline: (§1)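 Peptides were synthetic 15-mers on cellulose membranes, with every cysteine replaced by serine. They were incubated overnight at 4°C with GST-SH3 domains from four yeast species at 10 μg/ml in TBS-based blocking buffer. Binding signal, the replicate-averaged normalized and background-subtracted spot intensity, is in arbitrary units that differ between domains.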
# [2] = molecular target: AgBbc1
# Outline: as §1
# [3] = molecular target: AgBem1-D1
# Outline: as §1
# [4] = molecular target: AgBzz1-D1
# Outline: as §1
# [5] = molecular target: AgBzz1-D2
# Outline: as §1
# [6] = molecular target: AgCyk3
# Outline: as §1
# [7] = molecular target: AgFus1
# Outline: as §1
# [8] = molecular target: AgHof1
# Outline: as §1
# [9] = molecular target: AgHse1
# Outline: as §1
# [10] = molecular target: AgLsb1
# Outline: as §1
# [11] = molecular target: AgLsb4
# Outline: as §1
# [12] = molecular target: AgMyo5
# Outline: as §1
# [13] = molecular target: AgNbp2
# Outline: as §1
# [14] = molecular target: AgRvs167
# Outline: as §1
# [15] = molecular target: AgSho1
# Outline: as §1
# [16] = molecular target: AgSla1-D1-D2
# Outline: as §1
# [17] = molecular target: AgSla1-D3
# Outline: as §1
# [18] = molecular target: CaAbp1-D1
# Outline: as §1
# [19] = molecular target: CaAbp1-D2
# Outline: as §1
# [20] = molecular target: CaBbc1
# Outline: as §1
# [21] = molecular target: CaBem1-D1
# Outline: as §1
# [22] = molecular target: CaBzz1-D1
# Outline: as §1
# [23] = molecular target: CaBzz1-D2
# Outline: as §1
# [24] = molecular target: CaCyk3
# Outline: as §1
# [25] = molecular target: CaFus1
# Outline: as §1
# [26] = molecular target: CaHof1
# Outline: as §1
# [27] = molecular target: CaHse1
# Outline: as §1
# [28] = molecular target: CaLsb1
# Outline: as §1
# [29] = molecular target: CaLsb4
# Outline: as §1
# [30] = molecular target: CaMyo5
# Outline: as §1
# [31] = molecular target: CaNbp2
# Outline: as §1
# [32] = molecular target: CaRvs167
# Outline: as §1
# [33] = molecular target: CaRvs167-3
# Outline: as §1
# [34] = molecular target: CaSho1
# Outline: as §1
# [35] = molecular target: CaSla1-D1-D2
# Outline: as §1
# [36] = molecular target: CaSla1-D3
# Outline: as §1
# [37] = molecular target: ScAbp1
# Outline: as §1
# [38] = molecular target: ScBbc1
# Outline: as §1
# [39] = molecular target: ScBem1-D1
# Outline: as §1
# [40] = molecular target: ScBzz1-D1
# Outline: as §1
# [41] = molecular target: ScBzz1-D2
# Outline: as §1
# [42] = molecular target: ScCyk3
# Outline: as §1
# [43] = molecular target: ScFus1
# Outline: as §1
# [44] = molecular target: ScHof1
# Outline: as §1
# [45] = molecular target: ScHse1
# Outline: as §1
# [46] = molecular target: ScLsb1
# Outline: as §1
# [47] = molecular target: ScLsb2
# Outline: as §1
# [48] = molecular target: ScLsb3
# Outline: as §1
# [49] = molecular target: ScLsb4
# Outline: as §1
# [50] = molecular target: ScMyo3
# Outline: as §1
# [51] = molecular target: ScMyo5
# Outline: as §1
# [52] = molecular target: ScNbp2
# Outline: as §1
# [53] = molecular target: ScPex13
# Outline: as §1
# [54] = molecular target: ScRvs167
# Outline: as §1
# [55] = molecular target: ScSho1
# Outline: as §1
# [56] = molecular target: ScSla1-D1-D2
# Outline: as §1
# [57] = molecular target: ScSla1-D3
# Outline: as §1
# [58] = molecular target: SpAbp1-D1
# Outline: as §1
# [59] = molecular target: SpBbc1
# Outline: as §1
# [60] = molecular target: SpBzz1-D1
# Outline: as §1
# [61] = molecular target: SpBzz1-D2
# Outline: as §1
# [62] = molecular target: SpCyk3
# Outline: as §1
# [63] = molecular target: SpHof1
# Outline: as §1
# [64] = molecular target: SpHof1-2
# Outline: as §1
# [65] = molecular target: SpHof1-3
# Outline: as §1
# [66] = molecular target: SpHse1
# Outline: as §1
# [67] = molecular target: SpLsb1
# Outline: as §1
# [68] = molecular target: SpLsb4
# Outline: as §1
# [69] = molecular target: SpMyo1
# Outline: as §1
# [70] = molecular target: SpNbp2
# Outline: as §1
# [71] = molecular target: SpPex13
# Outline: as §1
# [72] = molecular target: SpRvs167
# Outline: as §1
# [73] = molecular target: SpSla1-D1-D2
# Outline: as §1
# [74] = molecular target: SpSla1-D3
# Outline: as §1
binder,measurement,setting,value
LYEAMPPTLPHRDWK,SPOT peptide array binding signal intensity,[1],1
same,SPOT peptide array binding signal intensity,[2],2.5
same,SPOT peptide array binding signal intensity,[3],13.5
same,SPOT peptide array binding signal intensity,[4],≤ 0
same,SPOT peptide array binding signal intensity,[5],≤ 0
same,SPOT peptide array binding signal intensity,[6],2
same,SPOT peptide array binding signal intensity,[7],33
same,SPOT peptide array binding signal intensity,[8],0.5
same,SPOT peptide array binding signal intensity,[9],50
same,SPOT peptide array binding signal intensity,[10],30.5
same,SPOT peptide array binding signal intensity,[11],518
same,SPOT peptide array binding signal intensity,[12],0.5
same,SPOT peptide array binding signal intensity,[13],154
same,SPOT peptide array binding signal intensity,[14],30.2
same,SPOT peptide array binding signal intensity,[15],26.5
same,SPOT peptide array binding signal intensity,[16],≤ 0
same,SPOT peptide array binding signal intensity,[17],≤ 0
same,SPOT peptide array binding signal intensity,[18],8
same,SPOT peptide array binding signal intensity,[19],1.5
same,SPOT peptide array binding signal intensity,[20],16.5
same,SPOT peptide array binding signal intensity,[21],16
same,SPOT peptide array binding signal intensity,[22],50.5
same,SPOT peptide array binding signal intensity,[23],27.2
same,SPOT peptide array binding signal intensity,[24],≤ 0
same,SPOT peptide array binding signal intensity,[25],327
same,SPOT peptide array binding signal intensity,[26],0.5
same,SPOT peptide array binding signal intensity,[27],150
same,SPOT peptide array binding signal intensity,[28],0.5
same,SPOT peptide array binding signal intensity,[29],806
same,SPOT peptide array binding signal intensity,[30],12
same,SPOT peptide array binding signal intensity,[31],141
same,SPOT peptide array binding signal intensity,[32],195
same,SPOT peptide array binding signal intensity,[33],6
same,SPOT peptide array binding signal intensity,[34],130
same,SPOT peptide array binding signal intensity,[35],25.5
same,SPOT peptide array binding signal intensity,[36],60.5
same,SPOT peptide array binding signal intensity,[37],≤ 0
same,SPOT peptide array binding signal intensity,[38],≤ 0
same,SPOT peptide array binding signal intensity,[39],≤ 0
same,SPOT peptide array binding signal intensity,[40],≤ 0
same,SPOT peptide array binding signal intensity,[41],21
same,SPOT peptide array binding signal intensity,[42],3
same,SPOT peptide array binding signal intensity,[43],95.5
same,SPOT peptide array binding signal intensity,[44],4.5
same,SPOT peptide array binding signal intensity,[45],15
same,SPOT peptide array binding signal intensity,[46],13
same,SPOT peptide array binding signal intensity,[47],2
same,SPOT peptide array binding signal intensity,[48],736
same,SPOT peptide array binding signal intensity,[49],636
same,SPOT peptide array binding signal intensity,[50],19.5
same,SPOT peptide array binding signal intensity,[51],0.5
same,SPOT peptide array binding signal intensity,[52],252
same,SPOT peptide array binding signal intensity,[53],807
same,SPOT peptide array binding signal intensity,[54],374
same,SPOT peptide array binding signal intensity,[55],257
same,SPOT peptide array binding signal intensity,[56],46
same,SPOT peptide array binding signal intensity,[57],85.5
same,SPOT peptide array binding signal intensity,[58],≤ 0
same,SPOT peptide array binding signal intensity,[59],2
same,SPOT peptide array binding signal intensity,[60],67
TKHKAPPPPPPTAET,SPOT peptide array binding signal intensity,[31],≤ 0
same,SPOT peptide array binding signal intensity,[32],≤ 0
same,SPOT peptide array binding signal intensity,[33],4
same,SPOT peptide array binding signal intensity,[34],≤ 0
same,SPOT peptide array binding signal intensity,[35],6.5
same,SPOT peptide array binding signal intensity,[36],≤ 0
same,SPOT peptide array binding signal intensity,[37],1.5
same,SPOT peptide array binding signal intensity,[38],≤ 0
same,SPOT peptide array binding signal intensity,[39],3
same,SPOT peptide array binding signal intensity,[40],5910
same,SPOT peptide array binding signal intensity,[41],5
same,SPOT peptide array binding signal intensity,[42],≤ 0
same,SPOT peptide array binding signal intensity,[43],18
same,SPOT peptide array binding signal intensity,[44],≤ 0
same,SPOT peptide array binding signal intensity,[45],≤ 0
same,SPOT peptide array binding signal intensity,[46],0.25
same,SPOT peptide array binding signal intensity,[47],≤ 0
same,SPOT peptide array binding signal intensity,[48],≤ 0
same,SPOT peptide array binding signal intensity,[49],≤ 0
same,SPOT peptide array binding signal intensity,[50],160
same,SPOT peptide array binding signal intensity,[51],112
same,SPOT peptide array binding signal intensity,[52],3.5
same,SPOT peptide array binding signal intensity,[53],0.75
same,SPOT peptide array binding signal intensity,[54],1.5
same,SPOT peptide array binding signal intensity,[55],2.5
same,SPOT peptide array binding signal intensity,[56],≤ 0
same,SPOT peptide array binding signal intensity,[57],4
same,SPOT peptide array binding signal intensity,[58],≤ 0
same,SPOT peptide array binding signal intensity,[59],2
same,SPOT peptide array binding signal intensity,[60],240
same,SPOT peptide array binding signal intensity,[61],6.25
same,SPOT peptide array binding signal intensity,[62],0.5
same,SPOT peptide array binding signal intensity,[63],1
same,SPOT peptide array binding signal intensity,[64],≤ 0
same,SPOT peptide array binding signal intensity,[65],≤ 0
same,SPOT peptide array binding signal intensity,[66],≤ 0
same,SPOT peptide array binding signal intensity,[67],0.5
same,SPOT peptide array binding signal intensity,[68],≤ 0
same,SPOT peptide array binding signal intensity,[69],215
same,SPOT peptide array binding signal intensity,[70],14.5
same,SPOT peptide array binding signal intensity,[71],≤ 0
same,SPOT peptide array binding signal intensity,[72],≤ 0
same,SPOT peptide array binding signal intensity,[73],2
same,SPOT peptide array binding signal intensity,[74],1
